Results: the supplement of paper PMC6555819

What was measured:
Assay in all cases: PBM binding z-score (relative to random genomic background probes); higher = stronger binding; sequences stand for … in GC…GCGATTGACAGCGTAGAATGAAGG
[1] = tested on: RARb homodimer (NR concentration 270 nM)
Method in brief: (§1)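 Scanned fluorescence from custom Agilent 4×180K protein-binding microarrays was regression-normalized. Binding z-scores use random background probes as reference. Ligand-free nuclear receptor dimers were incubated on the arrays for 1 h and detected with antibodies against each partner (one per run).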

[2] = tested on: RARg:RXRa (NR concentration 270 nM, RXRa partner concentration 90 nM)
Method in brief: as §1

[3] = tested on: RARg homodimer (NR concentration 270 nM)
Method in brief: as §1

[4] = tested on: RXRa DBDmut IVT, anti-RXR (DBD mutation: RXRa K156A/R161A, NR concentration 90 nM)
Method in brief: as §1

[5] = tested on: RXRa homodimer (NR concentration 180 nM)
Method in brief: as §1

[6] = tested on: THRa:RXRa (NR concentration 90 nM, RXRa partner concentration 90 nM)
Method in brief: as §1

[7] = tested on: THRa homodimer (NR concentration 90 nM)
Method in brief: as §1

[8] = tested on: VDR homodimer (NR concentration 270 nM)
Method in brief: as §1

| Sequence | PBM binding z-score [1] | PBM binding z-score [2] | PBM binding z-score [3] | PBM binding z-score [4] | PBM binding z-score [5] | PBM binding z-score [6] | PBM binding z-score [7] | PBM binding z-score [8] |
| --- | --- | --- | --- | --- | --- | --- | --- | --- |
| AGAATGAGGTTATTAAGATCATGGAATTGCGGTC | 0.78 | 1.25 | 0.948 | 1.87 | 1.73 | 2.17 | 0.524 | 1.5 |
| TCTTCTAGATCAAAGGTTAAGAAAGCCGAAGCCT | 1.54 | 1.99 | 1.03 | 0.838 | 2.95 | 1.51 | -0.597 | 0.119 |
| CAAGCTAGGTCACAGAGGTCAAAGTCCGTGCGTA | 5.82 | 7.64 | 8.36 | 3.42 | 8.42 | 4.64 | 2.65 | 7.28 |
| CGTCCAAGGTCAGTGCTAGGTCAGTGAAAGCATT | 4.72 | 6.51 | 6.07 | 2.72 | 4.15 | 3.98 | 2.41 | 2 |
| TCTTGTAGATCAAAGGTTAAGAATGCCGAAGCCT | 1.48 | 1.72 | 0.719 | 0.824 | 3.46 | 1.35 | -0.308 | -0.101 |
| AGAATGAGGTTAAGATCAGGGCAACAGAATACAT | 2.23 | 3.86 | 1.76 | 1.17 | 2.78 | 3.57 | 1.44 | 0.984 |
| TCTAATTGGTCAAAGGTCACACACTCGAAATGCG | 4.96 | 7.28 | 6.41 | 2.51 | 8.16 | 4.13 | 2.44 | 3.16 |
